In article PMC4336329 (PLoS ONE, 2015):
Among all 310,000 compounds or so, about 14,000 (4.5%) showed an effect of 50% or more. Effects have a minus sign here. The full list was thinned out, with strong results kept by preference.

The molecules below were run against human ether-à-go-go-related gene (hERG) potassium channel (human, UniProt Q12809) (assay: primary screen, population patch clamp on CHO cells stably expressing hERG; higher = less effect of the substance).
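Also: peak tail current of the secondary pulse compared with the same well before compound.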

Chain of human ether-à-go-go-related gene (hERG) potassium channel (Q12809 whole entry, looked up): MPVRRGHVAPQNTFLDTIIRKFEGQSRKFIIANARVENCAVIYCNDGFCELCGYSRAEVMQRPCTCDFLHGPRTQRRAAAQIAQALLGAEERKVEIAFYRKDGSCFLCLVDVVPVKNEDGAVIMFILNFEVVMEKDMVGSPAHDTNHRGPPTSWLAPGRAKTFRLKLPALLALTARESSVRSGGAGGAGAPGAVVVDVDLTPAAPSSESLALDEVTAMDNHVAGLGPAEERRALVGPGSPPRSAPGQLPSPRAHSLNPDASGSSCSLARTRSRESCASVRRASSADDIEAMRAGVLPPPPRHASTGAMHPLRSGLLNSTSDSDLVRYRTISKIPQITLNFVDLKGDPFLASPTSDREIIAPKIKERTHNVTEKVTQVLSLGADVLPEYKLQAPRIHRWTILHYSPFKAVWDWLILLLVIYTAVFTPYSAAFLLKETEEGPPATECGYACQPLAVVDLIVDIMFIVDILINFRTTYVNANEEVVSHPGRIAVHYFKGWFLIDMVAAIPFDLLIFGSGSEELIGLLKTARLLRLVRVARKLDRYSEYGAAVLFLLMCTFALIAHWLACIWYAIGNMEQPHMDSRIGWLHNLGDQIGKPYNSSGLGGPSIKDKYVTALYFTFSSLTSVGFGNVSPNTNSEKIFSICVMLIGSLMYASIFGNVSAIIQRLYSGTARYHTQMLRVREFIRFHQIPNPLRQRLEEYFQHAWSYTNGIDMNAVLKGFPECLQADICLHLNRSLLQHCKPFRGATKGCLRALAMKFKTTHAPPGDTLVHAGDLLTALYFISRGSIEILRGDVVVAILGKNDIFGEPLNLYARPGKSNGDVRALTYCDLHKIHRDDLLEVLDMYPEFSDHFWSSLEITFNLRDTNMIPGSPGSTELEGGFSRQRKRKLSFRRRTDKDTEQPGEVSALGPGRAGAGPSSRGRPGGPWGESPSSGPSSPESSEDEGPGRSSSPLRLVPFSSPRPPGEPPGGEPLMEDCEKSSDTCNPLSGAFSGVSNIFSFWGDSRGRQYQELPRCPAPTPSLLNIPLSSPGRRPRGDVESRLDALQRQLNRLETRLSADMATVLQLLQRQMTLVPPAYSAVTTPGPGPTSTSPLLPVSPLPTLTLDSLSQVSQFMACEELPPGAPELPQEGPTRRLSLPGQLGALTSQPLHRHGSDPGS

Going from COc1cc(/C=C/C(=O)OCC(=O)Nc2cc(C(F)(F)F)ccc2N2CCOCC2)ccc1O to CCN(CC)S(=O)(=O)c1ccc(N2CCOCC2)c(NC(=O)CC2OC(=O)c3ccccc32)c1 (stereo not shown), the “hERG current change (%, negative = inhibition) at 10uM” value falls from -0.592% to -26%.

Compared with C=CCOC(=O)C1=C[C@@H](c2ccc(Br)cc2)C[C@@H](OCc2ccc(CO)cc2)O1, CN(C)c1ccc(C=NCCc2ccc(S(N)(=O)=O)cc2)cc1 is higher in “hERG current change (%, negative = inhibition) at 10uM” value: -14.7% for the first, 6.19% for the second.

First: COc1cc(C(=O)OCC(=O)N2CCCCC2C)ccc1OCc1c(C)noc1C (stereo not shown)
Second: Cc1noc(C)c1COC(=O)COc1ccc(C#N)cc1
The “hERG current change (%, negative = inhibition) at 10uM” value of the first is higher: 6.3% for the first, 2.8% for the second.

First: C#CCOCCOCCOCCNc1nc(N2CCN(C(=O)CCCCCCCCCCNC(=O)[C@H](CO)n3cc(CCCSC)nn3)CC2)nc(N2CCN(C(=O)CCCCCCCCCCNC(=O)[C@H](CO)n3cc(CCCSC)nn3)CC2)n1
Second: O=C(CCCn1c(=S)[nH]c2cc3c(cc2c1=O)OCO3)N1CCN(c2ccccc2F)CC1
The “hERG current change (%, negative = inhibition) at 10uM” value of the first is lower: 4.57% for the first, 20.6% for the second.

First: COc1ccccc1NC(=O)c1ccc(S(=O)(=O)N(C)c2ccccc2)cc1
Second: CN(c1ccccc1)S(=O)(=O)c1ccc(Cl)c(C(=O)NCCc2c[nH]c3ccccc23)c1
The “hERG current change (%, negative = inhibition) at 10uM” value of the first is higher: -3.47% for the first, -15.8% for the second.

Going from COc1ccc(NC(=O)c2cc3c(s2)CCC(C)C3)cc1S(=O)(=O)N1CCOCC1 (stereo not shown) to COc1cc(/C=C/C(=O)O)cc(S(=O)(=O)Nc2ccccc2Cl)c1OC, the “hERG current change (%, negative = inhibition) at 10uM” value rises from -19.1% to 18.8%.

Going from Cc1cc(-c2ccccc2)c(C#N)c(SCC(N)=O)n1 to CC(O)c1nc2ccccc2n1CC(=O)Nc1ccc(F)cc1Cl (stereo not shown), the “hERG current change (%, negative = inhibition) at 10uM” value rises from -3.47% to 14.2%.

First: Cc1nc2n(c(=O)c1CCN1CCC(c3noc4cc(F)ccc34)CC1)CCCC2
Second: O=C(NCc1ccc(F)cc1)c1ccc2c(=O)n3c(nc2c1)CCCCC3
The “hERG current change (%, negative = inhibition) at 10uM” value of the first is lower: -68% for the first, -36.7% for the second.

Compared with O=C(NCCc1ccc(F)cc1)c1ccc2c(=O)n3c(nc2c1)CCC3, COc1ccc(NC(=S)N2CCCN(Cc3cc(C)ccc3C)C2)cc1 is higher in “hERG current change (%, negative = inhibition) at 10uM” value: -45.7% for the first, -12.7% for the second.

First: CCCCN(CCCNC(=O)CN1C(=O)COc2ccccc21)c1ccccc1
Second: Cc1ccc(C(=O)OCC(=O)Nc2ccccc2)cc1NC(=O)c1ccco1
The “hERG current change (%, negative = inhibition) at 10uM” value of the first is lower: -26% for the first, -4.37% for the second.

Going from O=C(CN1CCN(C(c2ccccc2)c2ccccc2)CC1)N1N=CCC1c1ccccc1 (stereo not shown) to O=C(CN1CCN(c2ccccc2)CC1)N1N=CCC1c1ccccc1 (stereo not shown), the “hERG current change (%, negative = inhibition) at 10uM” value rises from -50.1% to 5.51%.

First: CCN1CCN(CC(=O)N2N=CCC2c2ccccc2)CC1 (stereo not shown)
Second: CCOc1ccc(NC(=S)N2CCCN(Cc3cccc(Cl)c3)C2)cc1
The “hERG current change (%, negative = inhibition) at 10uM” value of the first is higher: 3.12% for the first, -17.6% for the second.

Compared with CC(C)CN(C(=O)CCC(=O)OCC(=O)N(C)c1ccccc1)c1c(N)n(CC(C)C)c(=O)[nH]c1=O, O=C(COC(=O)CNC(=O)c1ccccc1Cl)Nc1ncc(C(F)(F)F)cc1Cl is lower in “hERG current change (%, negative = inhibition) at 10uM” value: 10.7% for the first, -1.76% for the second.

Compared with CCOc1ccc(NC(=S)N2CCCN(Cc3cc(C)ccc3C)C2)cc1, Cc1cc(-n2cnnn2)cc(C)c1S(=O)(=O)NCCOc1ccccc1 is higher in “hERG current change (%, negative = inhibition) at 10uM” value: -57.8% for the first, -38.5% for the second.

Compared with COc1ccc2[nH]c(=O)c(CN(C(=O)c3cccnc3)c3cccc(C)c3)cc2c1, COc1cccc(-c2nnc(NC(=O)c3ccc4ncsc4c3)o2)c1 is lower in “hERG current change (%, negative = inhibition) at 10uM” value: 11.5% for the first, -8.13% for the second.

Going from O=C(COC(=O)CNC(=O)c1ccc([N+](=O)[O-])o1)Nc1ncc(C(F)(F)F)cc1Cl to O=C(COC(=O)CNC(=O)c1ccc([N+](=O)[O-])o1)Nc1ncc(Cl)cc1Cl, the “hERG current change (%, negative = inhibition) at 10uM” value rises from -58.3% to -54.9%.

First: Cc1ccc(C(=O)OCC(=O)Nc2ncc(Cl)cc2Cl)cc1NC(=O)c1ccco1
Second: Cc1ccc(C(=O)OCC(=O)Nc2ncc(C(F)(F)F)cc2Cl)cc1NC(=O)c1ccco1
The “hERG current change (%, negative = inhibition) at 10uM” value of the first is higher: -48.7% for the first, -50.1% for the second.

Going from O=C(COC(=O)CNC(=O)c1ccco1)Nc1ncc(Cl)cc1Cl to COc1ccc(C(=O)NCC(=O)OCC(=O)Nc2ncc(Cl)cc2Cl)cc1[N+](=O)[O-], the “hERG current change (%, negative = inhibition) at 10uM” value falls from 7.02% to -37.3%.

First: O=C(COC(=O)c1ccc([N+](=O)[O-])s1)Nc1ncc(C(F)(F)F)cc1Cl
Second: Cc1c(Cl)cnc(NC(=O)COC(=O)c2ccc([N+](=O)[O-])s2)c1Cl
The “hERG current change (%, negative = inhibition) at 10uM” value of the first is lower: -63% for the first, 6.06% for the second.

First: O=C(COC(=O)CNC(=O)c1ccc(Cl)cc1)Nc1ncc(C(F)(F)F)cc1Cl
Second: O=C(COC(=O)c1ccccn1)Nc1ncc(C(F)(F)F)cc1Cl
The “hERG current change (%, negative = inhibition) at 10uM” value of the first is lower: -31.8% for the first, -11.7% for the second.

Compared with CCOC(=O)c1sc(NC(=O)c2ccc(C)o2)nc1C, COc1ccc(/C=C/C(=O)Nc2ccccc2C(=O)O)cc1 is higher in “hERG current change (%, negative = inhibition) at 10uM” value: -5.35% for the first, 7.91% for the second.

For COc1cc(C(c2c(C)n(C)n(-c3ccccc3)c2=O)c2c(C)n(C)n(-c3ccccc3)c2=O)cc(Br)c1O, the “hERG current change (%, negative = inhibition) at 10uM” value was 13.7%.
